One may read the AC50 as the concentration giving half of the maximal activity seen.

Among the data in PubChem BioAssay (EPA / NIEHS) are outcome and AC50 values, retold here.

Molecules are shown by their SMILES. Activity calls are given as the source filed them. How the source made its calls: active means hit-call score of the fitted dose curve at least 0.9, where 1 is the maximum; inactive means score below 0.9.

The assay in a line: ATG_Sox_CIS: Attagene CIS-FACTORIAL HepG2 Assay for human SRY-box transcription factor (SOX) (AID 2282960). The conditions noted are these: HepG2 Attagene cis-factorial SOX reporter, mRNA; actives raise or lower the signal. The procedure:
ATG_CIS is a cell-based, multiplexed-readout assay that uses HepG2, a human liver cell line, with measurements taken at 24 hours after chemical dosing in a 24-well plate.ATG_Sox_CIS is one of 52 assay component(s) measured or calculated from the ATG_CIS assay. It is designed to make measurements of mRNA induction, a form of inducible reporter, as detected with fluorescence intensity signals by Reverse transcription polymerase chain reaction (RT-PCR) and Capillary electrophoresis technology.Data from the assay component ATG_Sox_CIS was analyzed into 1 assay endpoint. This assay endpoint, ATG_Sox_CIS, was analyzed with bidirectional fitting relative to DMSO as the negative control and baseline of activity. Using a type of inducible reporter, measures of mRNA for gain or loss-of-signal activity can be used to understand the reporter gene at the transcription factor-level as they relate to the gene SOX1. Furthermore, this assay endpoint can be referred to as a primary readout, because this assay has produced multiple assay endpoints where this one serves a reporter gene function. To generalize the intended target to other relatable targets, this assay endpoint is annotated to the dna binding intended target family, where the subfamily is HMG box protein.
Human liver HepG2 cells are transiently transfected with multiple reporter transcription units (MRTUs) in 6-well plates using FuGene 6 reagent (Roche; 3 ml FuGene/1 mg DNA). The MRTU constructs are regulated by a cis-regulating element (promoter). […] A major difference between the CIS and TRANS system is that in CIS activities of endogenous TFs are measured, whereas the TRANS assay evaluates changes in activities of exogenous, chimeric NR-Gal4 proteins. […] At the end of 24 hour incubation, total RNA was isolated using TriZol reagent (Invitrogen). The isolated RNA is then reverse-transcribed using oligo(dT) primer and Mo-MLV reverse transcriptase (Invitrogen) with DNAse I (Ambion) treatment for 30 min. The one-tenth of the produced cDNA was amplified by PCR using Taq DNA polymerase (Invitrogen) and two reporter sequence-specific primers. The PCR products were fluorescently labeled by primer extension with 6-arboxyfluorescein (6-FAM) 5'-labeled reporter sequence-specific primer (2 min at 95 C, 20 s at 68 C and 10 min at 72 C) and these products were digested with 5U of HpaI (New England Biolabs) for 2h at 37 C. The fragments were purified using Qiaquick PCR columns (Qiagen), analyzed on an ABI 3130xL genetic analyzer (Applied Biosystems) with peak positions identified by using a set of X-rhodamine (ROX)-labeled MapMarker1000 molecular weight standards (BioVentures). The raw capillary electrophoresis data was processed using Attagraph software (Attagene).
With `CCC[N+](CCC)(CCC)CCC`, the call was inactive. `N#Cc1ccccc1N`: the call was inactive. For `O=[N+]([O-])c1c2ccccc2cc2ccccc12`, the result was inactive. For `CN(C)CCN(C)C`, the outcome was inactive.

As for `O=C(Nc1ccc(Br)cc1)c1cc(Br)cc(Br)c1O`, the call was inactive. For the compound `C[N+](C)(C)Cc1ccccc1`, the result was inactive. Turning to `C=CC(=O)NC(C)(C)CC(C)=O`, the outcome was inactive. Regarding `O=C/C(Cl)=C(/Cl)C(=O)O`, the AC50 is 83.9 µM (active). For `Brc1ccc(Br)cc1`, the outcome was inactive. Turning to `O=S(=O)(Oc1ccc(Cl)cc1)c1ccc(Cl)cc1`, the outcome was inactive. Turning to `COC(F)(C(F)(F)C(F)(F)F)C(F)(C(F)(F)F)C(F)(F)F` (stereo not given), the call was inactive. Take `Cc1ccccc1OP(=O)(Oc1ccccc1)Oc1ccccc1`: the result was inactive. Same read-out and setting: the entry for `CNC(=O)O/N=C/C(C)(C)S(C)(=O)=O` is “inactive”; for `CCN(N=O)C(N)=O` it is “inactive”. In the case of `O=S1OC[C@@H]2[C@H](CO1)[C@]1(Cl)C(Cl)=C(Cl)[C@@]2(Cl)C1(Cl)Cl` (stereo not given in full), the compound was classed as inactive. For `C#CCO`, the result was inactive. The same measure, in the same setting: the entry for `O=[N+]([O-])c1ccccc1O` is “inactive”; for `O=CCCl` it is “inactive”; for `O=C(O)C1(c2ccc3c(c2)OC[C@H](Cc2ccc(-c4ccccc4)cc2)[C@H]3O)CCCC1` it is “inactive”. Consider `CCCCCCCCCCCCc1cccc(S(=O)(=O)O)c1`, for which the compound was classed as inactive. Still for that read-out and setting: the entry for `CC1(C)[C@H](C(=O)O[C@H](C#N)c2cccc(Oc3ccccc3)c2)[C@@H]1/C=C(\Cl)C(F)(F)F` is “inactive”. On to `c1ccc2c(c1)Oc1ccccc1O2`, for which the outcome was inactive. On to `O=[N+]([O-])c1cccc2ccccc12`, for which the result was inactive. `CC(=O)CN(CC(C)=O)N=O`: the call was inactive.

For `CCOc1ccc(N)cc1`, the compound was called inactive.

`CC1(C)[C@H](/C=C2\CCSC2=O)[C@@H]1C(=O)OCc1coc(Cc2ccccc2)c1`: the call was inactive.

On to `CCOC(=O)OC1=C(c2cc(C)ccc2C)C(=O)NC12CCC(OC)CC2` (stereo not given), for which the call was inactive. `Cc1cc(Cl)ccc1N`: the call was inactive.

Regarding `Cc1ccc(CCl)cc1`, the call was inactive. Consider `[Cl][Sn]([c]1ccccc1)([c]1ccccc1)[c]1ccccc1`, for which the AC50 is 0.217 µM (active). Regarding `COC(=O)c1cc(Oc2ccc(Cl)cc2Cl)ccc1[N+](=O)[O-]`, the result was inactive. As for `Brc1ccc(Oc2c(Br)cc(Br)cc2Br)c(Br)c1`, the call was inactive. Regarding `CCOP(=O)(OCC)OC(=CCl)c1ccc(Cl)cc1Cl`, the compound was called inactive. Same read-out and setting: the entry for `O=[N+]([O-])c1ccc(Cl)c([N+](=O)[O-])c1` is “inactive”; for `Nc1c(Oc2ccccc2)cc(O)c2c1C(=O)c1ccccc1C2=O` it is “inactive”. The same measure, in the same setting: the entry for `CC(C)CC(C)(c1ccc(O)cc1)c1ccc(O)cc1` is “inactive”; for `Cc1ccc(OP(=O)(Oc2ccc(C)cc2C)Oc2ccc(C)cc2C)c(C)c1` it is “inactive”. In the case of `NC(=O)c1ccc(N)nc1`, the compound was classed as inactive. For the compound `CC(F)(F)CC(F)(F)F`, the result was inactive. For the compound `Cc1c([N+](=O)[O-])c(C)c([N+](=O)[O-])c(C(C)(C)C)c1[N+](=O)[O-]`, the compound was called inactive.
